± gives the uncertainty stated by the source.
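Further: viable cell number estimated from Alamar Blue fluorescence read at 560/90, part of a single-dose primary screen of an FDA-approved drug library.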

For this assay, the system named is U87. As to the kind of experiment: cell viability relative to vehicle control; higher = less growth inhibition (less active). The following applies: 10 µM; 72 h.
Consider `CCN(CC)CCOC(=O)C(O)(c1ccccc1)c1ccccc1`, for which the cell viability was 101 ± 3.5%.
As for `CC[C@]1(O)CC[C@H]2[C@@H]3CCC4=CCCC[C@@H]4[C@H]3CC[C@@]21C` [Ethylestrenol], the cell viability was found to be 101.7 ± 0.91%.
Under `NC(=O)OCCCc1ccccc1` stands 104 ± 1.9%; under `CC(C)[C@]12O[C@H]1[C@@H]1O[C@]13[C@]1(O[C@H]1C[C@H]1C4=C(CC[C@@]13C)C(=O)OC4)[C@@H]2O`, 26.3 ± 2.5%; under `CN1C(=O)CN=C(c2ccccc2)c2cc(Cl)ccc21` [Diazepam], 98.6 ± 2.1%.
Regarding `COc1cc2c(cc1OC)[C@@]13CCN4CC5=CCO[C@H]6CC(=O)N2[C@H]1[C@H]6[C@H]5C[C@H]43` [Brucine], the cell viability is 107 ± 1.1%.
As to `c1ccc(Cn2ccnc2)cc1`, the cell viability amounted to 105 ± 1.2%.
With `CC(=O)O[C@H]1C[C@@H]2CC[C@@H]3[C@H](CC[C@@]4(C)[C@H]3C[C@H]([N+]3(C)CCCCC3)[C@@H]4OC(C)=O)[C@@]2(C)C[C@@H]1[N+]1(C)CCCCC1` [Pancuronium], the cell viability stood at 103.79 ± 0.081%.
Consider `CN1CC[C@]2(c3cccc(O)c3)Cc3nc4ccccc4cc3C[C@H]2C1`, for which the cell viability was 103 ± 1.4%.
As for `CCCCCCCCCOc1ccc2[nH]cc(CCN)c2c1` [5-Nonyloxytryptamine], the figure is 37.1 ± 1.2%; as for `CNC(=O)Oc1ccc2c(c1)[C@]1(C)CCN(C)[C@@H]1N2C` [Physostigmine], 93 ± 1.4%; as for `COC(=O)N1CCN(C(=O)Cc2ccc(Cl)c(Cl)c2)C(CN2CCCC2)C1` (stereo not given), 105 ± 2.6%.
Consider `C[C@]12C/C(=C/O)C(=O)C[C@@H]1CC[C@@H]1[C@@H]2CC[C@@]2(C)[C@H]1CC[C@]2(C)O` [Oxymetholone], for which the cell viability was determined as 113 ± 2.5%.
As for `O=C1CN=C(c2ccccc2)c2cc([N+](=O)[O-])ccc2N1` [Nitrazepam], the figure is 103.3 ± 0.55%; as for `O=c1c2ccccc2[se]n1-c1ccccc1`, 107 ± 1.6%; as for `O=C1Nc2ccc(Cl)cc2C(c2ccccc2Cl)=NC1O` (stereo not given) [Lorazepam], 105.6 ± 0.26%.
As for `COc1ccc2[nH]cc(CCN)c2c1` [5-Methoxytryptamine], the cell viability is 109 ± 1.3%.
Turning to `CC(C)CC(N(C)C)C1(c2ccc(Cl)cc2)CCC1` (stereo not given) [Sibutramine], the cell viability came to 111.8 ± 0.39%.
For `Oc1ccc2c3c1O[C@H]1c4[nH]c5ccccc5c4C[C@@]4(O)[C@@H](C2)N(CC2CC2)CC[C@]314` [Naltrindole], the cell viability was 105 ± 3%.
For the compound `C[C@]12CC[C@H]3[C@@H](CCC4=CC(=O)CC[C@@]43C)[C@@H]1CC[C@@H]2O` [Testosterone], the cell viability is 107 ± 1.6%.
Turning to `C[C@H]1CCC[C@H](O)CCCCCc2cc(O)cc(O)c2C(=O)O1`, the cell viability came out at 107 ± 2.7%.
For `CC(C)CC(N(C)C)C1(c2ccc(Cl)cc2)CCC1` (stereo not given), the cell viability worked out at 108 ± 1.9%.
Under `CN1CC[C@]23CCCC[C@H]2[C@H]1Cc1ccc(O)cc13` stands 101.4 ± 0.14%; under `Cc1ccc(-c2nc3ccc(C)cn3c2CC(=O)N(C)C)cc1`, 106 ± 1.9%.
Consider `COc1ccc2[nH]cc(C3=CCNCC3)c2c1`, for which the cell viability was 105 ± 2.3%.
For `CN1C(=O)COc2c(C(=O)NC3CN4CCC3CC4)cc(Cl)cc21` (stereo not given) [Azasetron], the cell viability was 103 ± 1.1%.
As for `C[C@]12Cc3c[nH]nc3C[C@@H]1CC[C@@H]1[C@@H]2CC[C@@]2(C)[C@H]1CC[C@]2(C)O` [Stanozolol], the cell viability stood at 107 ± 2.4%.
For the compound `COc1cccc(C2(O)CCCCC2CN(C)C)c1` (stereo not given) [Tramadol], the cell viability was determined as 102 ± 2.1%.
As for `C#CCN(C)[C@H](C)Cc1ccccc1` [Selegiline], the figure is 103 ± 1.2%.
Regarding `C[N+]1(C)CCN(c2ccccc2)CC1`, the cell viability worked out at 96.62 ± 0.74%.
Take `CC(O)(CS(=O)(=O)c1ccc(F)cc1)C(=O)Nc1ccc(C#N)c(C(F)(F)F)c1` (stereo not given): the cell viability came to 103 ± 1.5%.
With `C[C@]12CCC(=O)C=C1CC[C@@H]1[C@@H]2CC[C@@]2(C)[C@H]1CC[C@]2(C)O` [Methyltestosterone], the cell viability was 66.4 ± 2.3%.
As to `Oc1ccc2c3c1O[C@H]1[C@@H](O)CC[C@@]4(O)[C@@H](C2)N(CC2CCC2)CC[C@]314` [Nalbuphine], the cell viability worked out at 99.2 ± 7.3%.
As for `N=C(NCc1ccc(Cl)cc1)SCCCc1c[nH]cn1` [Clobenpropit], the cell viability worked out at 102 ± 1.4%.
In the case of `CC[C@@H](C(N)=O)N1CCCC1=O`, the cell viability amounted to 110 ± 12%.

The values are drawn from the supplement of paper PMC3898565.
